From PubChem BioAssay
Vif-A3F inh – inhibitors of Vif-A3F interaction | HeLa A3F-eYFP + Vif (tagged APOBEC3F with the HIV-1 protein that degrades it), YFP fluorescence increase | Potency, µM (top dose mostly 46.1 µM) | 390,000 compounds, 0.2% hits; further: nearly all actives have a fitted effect of over 65% in size
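HeLa cells stably expressing A3F-eYFP plus Vif, plated and incubated overnight at 37 deg C, then exposed to compounds overnight at 37 deg C. Blocked degradation read as raised yellow fluorescence (Ex 488/Em 500-530).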
Vif-A3G inh – Vif-A3G binding inhibition. Q9HC16. HeLa A3G-eYFP + Vif (tagged APOBEC3G with the HIV-1 protein that degrades it), YFP fluorescence, overnight. Potency, µM (highest dose often 46.1 µM), most hits filed as inhibitors. 410,000 compounds, 0.076% hits. AID 602310; further: nearly all actives have a fitted effect of over 60% in size
Target sequence (Q9HC16 whole entry, looked up): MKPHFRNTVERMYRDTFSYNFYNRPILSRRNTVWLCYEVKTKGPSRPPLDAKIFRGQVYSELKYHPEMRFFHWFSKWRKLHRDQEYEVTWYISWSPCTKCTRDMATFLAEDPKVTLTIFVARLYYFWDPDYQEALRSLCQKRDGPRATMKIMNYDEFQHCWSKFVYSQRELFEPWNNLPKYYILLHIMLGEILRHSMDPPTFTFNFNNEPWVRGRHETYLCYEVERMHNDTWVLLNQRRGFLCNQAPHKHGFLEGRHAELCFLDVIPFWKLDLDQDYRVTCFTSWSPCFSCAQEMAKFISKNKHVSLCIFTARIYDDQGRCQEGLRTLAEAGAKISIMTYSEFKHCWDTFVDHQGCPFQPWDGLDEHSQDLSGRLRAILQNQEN
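Read-out is eYFP fluorescence (Ex 488/Em 500-530) from Vif-expressing HeLa A3G-eYFP cells; more signal means A3G escaped Vif-mediated degradation. Cells plated overnight, compound pinned in, incubated overnight at 37 deg C.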
Rango dissoc inh – inhibition of RanGTP-driven Rango-importin beta dissociation | O95149+P62826 | Biochemical FRET Rango-importin beta, RanGTP-induced dissociation | Potency, µM (highest dose often 46.1 µM) | 340,000 compounds, 0.071% hits; calls by dose curve; further: nearly all actives have a fitted effect of over 45% in size
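Two FRET readings bracket the reaction: one 5 min after compound meets Rango–importin beta, another 45 min after RanGTP-RCC1 (0.6 uM Ran, 0.2 uM RCC1, 2 mM GTP) is added. Only the second defines inhibition.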
Epigenetic derep – regulators of epigenetic silencing causing reporter derepression in mouse cells | 280,000 compounds, 0.2% hits | AID 1865 | Potency, µM (highest dose often 53.9 µM), hits mostly activators | murine LDR cells, GFP reporter derepression, 30 h; further: nearly all actives have a fitted effect of over 60% in size
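Readout is the number of GFP-expressing murine LDR cells, counted by cytometry following washing. Cells were treated with compound for 30 h at 37 C; the stably integrated CMV-GFP locus is normally silent.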
Rango complex inh – Rango-importin beta binding inhibition | Q14974 | Rango CFP/YFP FRET sensor + importin beta, 45 min | Potency, µM (highest dose often 92.2 µM) | 340,000 compounds, 0.031% hits; calls by dose curve; further: nearly all actives have a fitted effect of over 15% in size
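FRET biosensor Rango (snurportin 1 IBB between N-terminal EYFP and C-terminal Cerulean), 50 nM in PBS/1 mM DTT/0.02% Tween-20/0.1% BSA, preincubated 5 min RT with compound; 0.125 microM importin beta added, 45 min RT, CFP/YFP FRET ratio read.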
Numbers stand for hits; – = inactive; ? = inconclusive; · = no result shown. Most compounds without a hit are left out; they make up all but 0.42% or so of the library. Unless noted, the call rests on the fitted dose curve; in most records, active means well fitted curve in the direction sought with a large enough effect; inconclusive means small, poorly fitted or top-dose-only effect, or another doubt; inactive means no such curve, though single readings can be large; an effect the other way counts as inactive or inconclusive.

SMILES	Vif-A3F inh	Vif-A3G inh	Rango dissoc inh	Epigenetic derep	Rango complex inh
O=c1oc2cc(O)ccc2cc1-c1nc(-c2ccc(Cl)c(Cl)c2)cs1	?	?	·	7.94µM	·
CN1N/C(=C\c2ccccc2)N=C2C(=O)N(C)C(=O)N=C21	·	–	·	·	·
O=C(COc1ccc(Cl)cc1)Nc1ccc2nc(SCC(=O)N3CCCC3)sc2c1	–	–	·	–	·
CCCCOC(=O)c1ccc(NC(=O)/C(C#N)=C/c2ccc(C)o2)cc1	–	–	·	10µM	·
CC(=O)Nc1ccc(NC(=O)C/C(C)=N/NC(N)=S)cc1	7.9µM	–	–	–	–
CCOc1c(Cl)cc(/C=N/NC(N)=S)cc1OC	11µM	–	–	–	–
C#CCOc1c(Cl)cc(/C=N/NC(N)=S)cc1OCC	?	–	–	–	–
Cc1c(C(=O)N(Cc2ccc(N(C)C)cc2)CC2CCCO2)oc2ccc(Br)cc12 (stereo not given)	–	–	·	–	·
COc1ccc(N2CCN(C(=O)C3CCN(S(=O)(=O)c4cnc[nH]4)CC3)CC2)cc1	–	–	·	–	·
Cc1ccc(-c2nc3ncccc3o2)cc1NC(=O)c1ccc([N+](=O)[O-])o1	22.4µM	–	–	·	–
COc1cc(/C=C/C(=O)/C=C(O)/C=C/c2ccc(O)c(OC)c2)ccc1O	–	?	?	31.6µM	?
Nc1c(C(=O)Nc2ccc(S(=O)(=O)N3CCCC3)cc2)sc2nc3ccc(OC(F)(F)F)cc3cc12	22µM	?	?	7.9µM	?
Cc1cc(C)c2nc(N3C(=O)C(O)=C(C(=O)c4ccco4)C3c3ccc(O)cc3)sc2c1 (stereo not given)	–	–	25.9µM	·	?
Clc1ccc(/C=C/c2ccnc3ccccc23)c(Cl)c1	·	–	·	·	·
O=C(N/N=C/c1ccc([N+](=O)[O-])o1)c1cc2c(ccc3ccccc32)o1	7.94µM	?	–	?	–
Cc1ccc(C(C)C)c(OCCSc2nc(-c3ccccc3F)nc3cc(=O)[nH]n23)c1	–	–	·	–	·
O=S1(=O)c2ccccc2N(Cc2ccccc2Cl)c2ccccc21	–	–	·	–	·
CCn1nc(NC(=O)C(C)C)c2cc3ccc(C)cc3nc21	–	–	–	·	?
Cc1cc[n+](CCC2CCCCC2)c2ccccc12	·	–	·	·	·
Cc1[nH]c2ccccc2c1/C=N/Nc1ccc([N+](=O)[O-])cc1	10µM	10µM	–	–	–
COc1cc(OC)cc(C(=O)/C=C2\Sc3ccccc3N2C)c1	–	–	–	?	?
S=c1[nH]cnc2sc(-c3ccccc3)cc12	5.62µM	–	–	–	–
N#C/C(=C/c1ccc(N2CCOCC2)o1)C(=O)NC1CCCCC1	22µM	11µM	?	–	?
Cc1[nH]c2ccccc2c1/C=N/NC(=O)c1cccc([N+](=O)[O-])c1	–	–	–	–	–
COc1ccc(OC)c(NC(=O)c2cc(-c3cc(C)cc(C)c3O)n[nH]2)c1	11µM	–	–	·	–
SMILES	Vif-A3F inh	Vif-A3G inh	Rango dissoc inh	Epigenetic derep	Rango complex inh
Cc1ccccc1N=C/C=C1/C=C(c2ccccc2)OC(C)(C)O1	–	–	–	22µM	?
Cc1cc(N2C(=O)C(O)=C(C(=O)c3ccco3)C2c2cccc(O)c2)no1 (stereo not given)	–	–	?	·	–
COc1ccc(OC)c(NC(=O)c2cc(-c3cc(C)c(C)cc3O)n[nH]2)c1	?	–	–	·	–
COc1ccc(NC(=O)/C(C#N)=C\c2ccc(N3CCOCC3)o2)cc1	?	–	?	16µM	?
CC(=O)c1cccc(-c2ccnc3c2CC(C(=O)NCc2ccco2)O3)c1 (stereo not given)	·	0.891µM	·	·	·
COc1ccccc1C(=O)NCCNc1nc2cc(C)cc(C)c2cc1C#N	–	–	12µM	·	?
N#C/C(=C/c1ccc(N2CCCCCC2)o1)c1cccc(F)c1	5.01µM	?	?	?	?
C=CCn1cc(/C=C2\SC(N3CCOCC3)=NC2=O)c2ccccc21	–	–	16.4µM	–	?
Cc1ccc2nc(N3C(=O)C(O)=C(C(=O)c4ccc(C)o4)C3c3ccco3)sc2c1 (stereo not given)	–	–	?	·	?
CN1C(=O)c2cccc(NCCCN3C(=O)c4ccccc4C3=O)c2C1=O	25.1µM	–	?	?	?
CCN(CC)c1ccc(/C=C(\C#N)c2ccccn2)cc1	?	10µM	?	18µM	?
COc1ccc(OC)c2c(/C=C/c3c[nH]c4ccccc34)ccnc12	·	–	·	·	·
O=C(Nc1ccc2nn(-c3ccc(F)cc3)nc2c1)c1cccc2c(Cl)cccc12	–	–	·	–	·
CN(C)c1ccc(/C=C2/CCCc3c2nc2ccccc2c3C(=O)O)cc1	·	–	·	·	·
Cc1cccc(NC(=O)CSc2cn(CC(=O)N3CCOCC3)c3ccccc23)c1C	–	–	·	–	·
NC(N)=NS(=O)(=O)c1ccc(NC(=S)NC(=O)c2sc3ccccc3c2Cl)cc1	–	–	20.6µM	–	?
COc1ccc2c(c1)N(C)/C(=C/c1cccc[n+]1C)S2	?	12.6µM	?	·	?
